A selection: hits, their analogues and other compounds. The true share with any hit is near 7.7%.
Tb PYK inh: qHTS of Trypanosoma Brucei Inhibitors; pyruvate kinase (Trypanosoma brucei), Q57TT1; TbPYK enzyme, Kinase-Glo Plus ATP luminescence, 45 min; Potency, µM (top dose mostly 76.8 µM), most hits filed as inhibitors; 0.12% of 410,000 active; note: nearly all actives have a fitted effect of over 50% in size
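Readout: single end-point luminescence (Kinase-Glo Plus, 10 min). Reaction conditions were TbPYK/substrate plus 130 uM ADP, 45 min at RT, pH 7.2 TEA buffer. No-enzyme wells served as controls, and data were normalized before concentration-response fitting.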
FBPA Giardia inh: qHTS Assay for Inhibitors of Fructose-1,6-bisphosphate Aldolase from Giardia Lamblia | purified Giardia FBPA | Potency, µM (highest dose often 59.6 µM), most hits filed as inhibitors | A8B2U2 | AID 2451, 2010 | 0.71% of 290,000 active; note: nearly all actives have a fitted effect of over 55% in size
Target sequence (A8B2U2 whole entry, looked up): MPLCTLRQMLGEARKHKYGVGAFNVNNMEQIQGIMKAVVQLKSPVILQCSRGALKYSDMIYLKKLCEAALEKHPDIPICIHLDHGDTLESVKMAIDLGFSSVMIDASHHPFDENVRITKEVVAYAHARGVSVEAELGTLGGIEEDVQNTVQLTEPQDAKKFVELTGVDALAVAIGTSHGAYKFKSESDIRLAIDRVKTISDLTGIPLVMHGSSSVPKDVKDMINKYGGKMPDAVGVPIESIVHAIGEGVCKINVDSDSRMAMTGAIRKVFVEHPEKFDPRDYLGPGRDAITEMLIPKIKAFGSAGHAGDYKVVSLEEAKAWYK
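Giardia FBPA (40 nM reagent) was preincubated 10 min at RT with compound (up to 57.5 uM final), then substrate plus GAPDH/TPI/NAD/arsenate coupling system with diaphorase/resazurin was added; resorufin fluorescence (525/598 nm) was read after 20 min.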
FMDV inh: High Throughput Screening for Foot and Mouth Disease Virus Antivirals; 1.2% of 410,000 active; AID 1159524, 2015; FMDV antiviral cell-based qHTS; Potency, µM (series often up to 57.9 µM), actives largely listed as inhibitors; calls by dose curve; tested in HEK293T cells; note: read-out not given here; nearly all actives have a fitted effect of over 45% in size
RE007 growth inh: qHTS Assay for Inhibitors of the HIV-1 protein Vpr; S. pombe RE007 Vpr strain, BacTiter-Glo ATP luminescence, 24 h; Potency, µM (series often up to 92.2 µM), most hits filed as inhibitors; 0.21% of 360,000 active; active = well fitted falling curve with a large enough effect; inconclusive = small, poorly fitted or top-dose-only effect; inactive = no such curve, though single readings can be large or run the other way; note: nearly all actives have a fitted effect of over 50% in size
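Fission yeast strain RE007, carrying one chromosomally integrated HIV-1 vpr copy, was seeded at OD 0.01 in PMG+AL medium with 23 nL pinned compound. After 24 h at 30 °C and 99% humidity, viability was read by BacTiter-Glo luminescence.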
HCMV inh: qHTS Assay for inhibitors of the human cytomegalovirus (HCMV). HFF cells, HCMV-luciferase reporter, 72 h; hits give low values. activity change, negative = inhibition, % at 57.5 µM. 4.5% of 410,000 active; in the data active = activity change below about -60%; inconclusive = no clear call, values can overlap the other calls; inactive = above about -39%
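Steps: HFFs plated, 16 h 37C; compounds added; HCMV-luciferase added to MOI 1 PFU/cell; 72 h 37C; OneGlo reagent, 5 min room temperature; luminescence read, normalized to controls.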
Sm TGR block: qHTS Assay for the Inhibitors of Schistosoma Mansoni Peroxiredoxins. Schistosoma mansoni thioredoxin glutathione reductase (TGR), Q962Y6. purified TGR, DTNB reduction, TNB absorbance 405 nm. Potency, µM (doses to about 114 µM), most hits filed as inhibitors. 3% of 360,000 active; note: nearly all actives have a fitted effect of over 60% in size
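Kinetic colorimetric format: TGR-catalysed, NADPH-driven DTNB reduction monitored via TNB absorbance. Enzyme dispensed at 20 nM; compound exposure 15 min at room temperature before reaction start.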
Numbers stand for hits; [ ] = dose if it differs, or a comment. Unless noted, calls come from the whole dose curve; as a rule, active = well fitted curve in the direction sought with a large enough effect; inconclusive = small, poorly fitted or top-dose-only effect, or another doubt; inactive = no such curve, though single readings can be large; an effect the other way counts as inactive or inconclusive.

`CC1(C)CC(=O)C2=C(C1)N(Cc1ccco1)C(=O)C2(NC(=O)c1cccnc1)C(F)(F)F` (stereo not given) gave Tb PYK inh inactive, FBPA Giardia inh inactive, FMDV inh inactive, RE007 growth inh inactive, HCMV inh inactive and Sm TGR block 20µM.
For Fc1cccc(Cl)c1-c1nnc2ccc3ccccc3n12 the results were Tb PYK inh inactive, FBPA Giardia inh inconclusive, FMDV inh inactive, RE007 growth inh inactive, HCMV inh -84 and Sm TGR block inactive.
CC(O)(c1ccc(F)c(F)c1)c1nc(-c2ccncc2)cs1 (stereo not given) was read as Tb PYK inh inactive, FMDV inh inactive, RE007 growth inh inactive[18.4 µM] and HCMV inh inactive.
`CN(C)S(=O)(=O)c1cc(NC(=O)CSc2nn(-c3ccc(Cl)cc3)c(=S)s2)ccc1Cl` gave Tb PYK inh inactive, FBPA Giardia inh inactive, FMDV inh inconclusive, RE007 growth inh inactive, HCMV inh -84.5 and Sm TGR block inactive.
`CN(CCc1ccccc1)C(=O)c1cccc(NC(=O)Cc2cccc(NC(=O)C3CCN(C(=O)c4ccccc4)CC3)c2)c1` gave Tb PYK inh inactive, FMDV inh inconclusive, RE007 growth inh inactive and HCMV inh inactive.
Oc1c(Br)cc(Br)cc1/C=N/Nc1ccc(Cl)nn1 was read as Tb PYK inh inactive, FBPA Giardia inh inactive, FMDV inh inactive, RE007 growth inh inactive, HCMV inh -97 and Sm TGR block inactive.
CN1CCN(c2ncc3nc(-c4cccs4)c(=O)n(CCC#N)c3n2)CC1 was read as FBPA Giardia inh inactive and FMDV inh inactive.
O=C(CSc1cn(CCNC(=O)c2cccc(C(F)(F)F)c2)c2ccccc12)Nc1ccc2c(c1)OCCO2 was read as Tb PYK inh inactive, FMDV inh 25µM, HCMV inh -83 and Sm TGR block inactive.
`CN(C)C(=O)c1ccc(-c2cc3c(Nc4ccc(OC(F)(F)F)cc4)nccc3n2C)cc1` gave HCMV inh inactive.
`Cc1ccc(CNC(=O)c2nnc(Cc3cccc(F)c3)o2)cc1` gave Tb PYK inh inactive, FMDV inh inactive, HCMV inh inactive and Sm TGR block inactive.
Screening O=C(Nc1cc(SCCO)cc([N+](=O)[O-])c1)c1ccc(Br)o1 returned Tb PYK inh inactive, FBPA Giardia inh inactive, FMDV inh 32µM, RE007 growth inh inactive, HCMV inh inactive and Sm TGR block inactive.
CO[C@H](C(=O)[C@@H](O)[C@@H](C)O)C1Cc2cc3cc(O[C@H]4C[C@@H](O[C@H]5C[C@@H](O)[C@H](O)[C@@H](C)O5)[C@@H](O)[C@@H](C)O4)c(C)c(O)c3c(O)c2C(=O)[C@H]1O[C@H]1C[C@@H](O[C@H]2C[C@@H](O[C@H]3C[C@](C)(O)[C@H](O)[C@@H](C)O3)[C@H](O)[C@@H](C)O2)[C@H](O)[C@@H](C)O1 (stereo not given in full) was read as Tb PYK inh inactive.
Screening COc1cc(/C=C2/SC(=Nc3ccc(O)cc3)NC2=O)ccc1O returned Tb PYK inh inactive, FBPA Giardia inh inactive, FMDV inh inactive, RE007 growth inh inactive, HCMV inh -77 and Sm TGR block inactive.
`O=C(NC1CC1)c1[nH]c(C(F)(F)F)nc1-c1ccccc1` gave Tb PYK inh inactive, FMDV inh inactive, RE007 growth inh inactive and HCMV inh inactive.
`Cc1cccc(C2=CC(=O)CC(C)(C)C2=O)c1` gave HCMV inh inactive.
`O=[N+]([O-])c1ccc2c(c1)nc(CO)n2Cc1ccccc1` gave Tb PYK inh inactive, FBPA Giardia inh inactive, FMDV inh inactive, RE007 growth inh inactive, HCMV inh inactive and Sm TGR block inactive.
Screening Cc1cc(/C=C2/C(=O)NN(c3ccccc3)C2=O)c(C)n1-c1cccc(O)c1 returned Tb PYK inh inactive, FBPA Giardia inh inactive, FMDV inh 45µM, RE007 growth inh inactive, HCMV inh inconclusive and Sm TGR block inactive.
O=C(Nc1ccc(C#Cc2ccccc2)cc1)C1CC1 was read as Tb PYK inh inactive, FBPA Giardia inh inactive, FMDV inh inactive, RE007 growth inh inactive, HCMV inh -64.1 and Sm TGR block inactive.
C(=NCc1ccccc1)N1c2ccccc2-n2cccc2C1CCc1ccccc1 (stereo not given) was read as HCMV inh inactive.
For O=C(N[C@H]1CC[C@@]23CCCN2C(=O)CCC[C@H]3[C@H]1Cc1ccccc1)c1ccc(Cl)c(C(F)(F)F)c1 the results were HCMV inh inactive.
Screening CC(C)C(=O)N1CCC[C@@H]1c1noc2ccccc12 returned HCMV inh inactive.
`N#C/C(=C(/O)C(Cl)(Cl)Cl)c1nc2ccccc2[nH]1` gave Tb PYK inh inactive, FBPA Giardia inh inactive, FMDV inh inconclusive, RE007 growth inh inactive, HCMV inh inactive and Sm TGR block 4µM.
O=C1NC(=Nc2cccc(O)c2)S/C1=C\c1cccc([N+](=O)[O-])c1 was read as Tb PYK inh inactive, FBPA Giardia inh inactive, FMDV inh inactive, RE007 growth inh inactive, HCMV inh -69 and Sm TGR block inactive.
Screening O=C(Nc1ccc(Cl)cc1)/C(=C/c1cccc(O)c1)c1nc2ccccc2s1 returned Tb PYK inh inactive, FBPA Giardia inh inactive, FMDV inh 10µM, RE007 growth inh inactive, HCMV inh -98 and Sm TGR block inactive.
`COc1cc(C)ccc1OCCSc1nc2ccc(NC(=O)c3ccco3)cc2s1` gave Tb PYK inh inactive, FMDV inh inconclusive, HCMV inh -61 and Sm TGR block inactive.
Screening C/C(=N\NC(=O)Cc1ccccc1)c1cccs1 returned Tb PYK inh inactive, FBPA Giardia inh inactive, RE007 growth inh inactive, HCMV inh inactive and Sm TGR block inactive.
`Cc1ccc(C(=O)N/C(=C/c2ccco2)C(=O)NCc2ccco2)cc1` gave Tb PYK inh inactive, FBPA Giardia inh inactive, FMDV inh inactive, RE007 growth inh inactive, HCMV inh inactive and Sm TGR block 40µM.
For Oc1ccc(Cc2ccccc2Cl)c(O)c1 the results were Tb PYK inh inactive, FMDV inh inconclusive, RE007 growth inh inactive and HCMV inh inactive.
COc1ccc(S(=O)(=O)NCc2ccc3c(c2)CCN3C(=O)c2ccccc2)cc1OC was read as Tb PYK inh inactive, FMDV inh inactive, HCMV inh inactive and Sm TGR block inactive.

Assay outcomes (PubChem)
